Results filed as inconclusive are left out. Activity calls are given as the source filed them. The calls were made as follows: active = hit-call score of the fitted dose curve at least 0.9, where 1 is the maximum; inconclusive = response in the unintended direction; inactive = score below 0.9.

The test is described as follows: ACEA_ER_AUC_viability: ACEA Biosciences xCELLigence Real-Time Cell Analysis on Estrogen Receptor Agonism for Viability (AID 2283782).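 Also: hit means loss of impedance signal meaning reduced cell growth or viability.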 Put shortly: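 Viability endpoint: reduced impedance area under the curve relative to DMSO, recorded by real-time electrode sensing over ~80 h of continuous exposure. Duplicate plates of T47D in hormone-depleted medium; eight concentrations, 1:4 dilutions, 100 uM maximum.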
`COP(=S)(OC)Oc1ccc(S(=O)(=O)N(C)C)cc1`: the outcome was inactive.
With `O=P(O)(O)c1ccccc1`, the outcome was inactive.
What is called AC50 is the concentration giving half of the maximal activity seen. `COC(=O)Cc1ccccc1`: the concentration at half-maximal activity (AC50) was 30.7 µM (active).
On to `O=[N+]([O-])c1ccc2c3c(cccc13)CC2`, for which the outcome was inactive.
As for `CC(C)(OO)c1ccccc1`, the AC50 was 14.7 µM (active).
Consider `CC1CCCCC1NC(=O)Nc1ccccc1` (stereo unspecified), for which the AC50 is 26.2 µM (active).
Take `O=C(O)CCC(F)(C(F)(F)F)C(F)(F)F`: the call was inactive.
Take `N#CCc1ccc(Cl)cc1`: the compound was called inactive.
Take `COc1ccc(C=O)cc1`: the call was inactive.
As to `CCCCCCCCCCCCCCCC[n+]1ccccc1`, the AC50 was 5.69 µM (active).
Take `O=C/C=C/c1ccccc1`: the result was inactive.
Turning to `CCC(C)(C)c1ccc(O)c(C(C)(C)CC)c1`, the AC50 is 14.9 µM (active).
As for `COS(=O)(=O)c1ccc(C)cc1`, the compound was called inactive.
Turning to `COP(=S)(OC)Oc1cc(Cl)c(Br)cc1Cl`, the AC50 was 92.6 µM (active).
Take `ClC1=C(Cl)[C@]2(Cl)[C@@H]3[C@@H](Cl)[C@@H](Cl)C[C@@H]3[C@@]1(Cl)C2(Cl)Cl`: the call was inactive.
As to `NC(=O)CF`, the outcome was inactive.
With `CCN(CC)C(=O)Cl`, the compound was called inactive.
Consider `CC(C)CCCCCCOC(=O)c1ccccc1C(=O)OCCCCCCC(C)C`, for which the AC50 is 40.9 µM (active).
For `O=P(O)(O)CN(CP(=O)(O)O)CP(=O)(O)O`, the call was inactive.
For the compound `COP(=S)(OC)Oc1cc(Cl)c(Cl)cc1Cl`, the AC50 was 88 µM (active).
As to `COC(=O)c1sccc1S(=O)(=O)NC(=O)Nc1nc(C)nc(OC)n1`, the outcome was inactive.
For `ClC(Cl)=C(Cl)C(Cl)=C(Cl)Cl`, the compound was classed as inactive.
`O=C(c1ccccc1)C(Cl)Cl`: the AC50 was 22.6 µM (active).
On to `Cc1cc(Cl)ccc1O[C@H](C)C(=O)O`, for which the compound was classed as inactive.
Take `Cn1sc(Cl)cc1=O`: the AC50 was 86.9 µM (active).
Regarding `BrCCBr`, the result was inactive.
For `C[C@H]1O[C@@H](O[C@H]2[C@@H](O)C[C@H](O[C@H]3[C@@H](O)C[C@H](O[C@H]4CC[C@@]5(C)[C@H](CC[C@@H]6[C@@H]5CC[C@]5(C)[C@@H](C7=CC(=O)OC7)CC[C@]65O)C4)O[C@@H]3C)O[C@@H]2C)C[C@H](O)[C@@H]1O`, the AC50 was 0.159 µM (active).
Take `Nc1cccc(Cl)c1`: the compound was called inactive.
Take `O=C(Cl)c1ccc(Cl)cc1`: the call was inactive.
Same read-out and setting: the result for `CC(=O)c1cc(C(C)(C)C)cc2c1CCC2(C)C` reads “inactive”.
Turning to `Cl/C=C\C[N+]12CN3CN(CN(C3)C1)C2`, the AC50 is 50 µM (active).

These data come from PubChem BioAssay (EPA / NIEHS).
